Data as given in PubChem BioAssay (NCATS).
Inconclusive results are not listed. Where a call stands in place of a potency, no number is given. The source made the active and inactive calls. Calls follow the shape of the dose curve; as a rule, active = well fitted inhibition curve with a large enough effect; inconclusive = small, poorly fitted or top-dose-only effect; inactive = flat fitted curve, though single readings scatter.

molecular target: Ubiquitin carboxyl-terminal hydrolase 1 (Homo sapiens) (UniProt O94782); experiment: Inhibitors of USP1/UAF1: Pilot qHTS (AID 504865); details: purified USP1/UAF1, Ub-rhodamine cleavage fluorescence; series mostly up to 114 µM; also: nearly all actives have a fitted effect of over 35% in size
Outline: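 USP1/UAF1 complex (1nM) preincubated with compound 15 min at room temperature, then Ub-Rho substrate (150nM final) added. Fluorescence read kinetically at 480/540 nm, 6 reads every 60 seconds. Buffer: 50mM HEPES pH 7.8, 0.5mM EDTA, 0.1 mg/ml BSA, 1mM TCEP, 0.01% Tween-20.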
Potency is read from the fitted curve at half-maximal effect.

Sequence of Ubiquitin carboxyl-terminal hydrolase 1 (Homo sapiens) (O94782 whole entry, looked up): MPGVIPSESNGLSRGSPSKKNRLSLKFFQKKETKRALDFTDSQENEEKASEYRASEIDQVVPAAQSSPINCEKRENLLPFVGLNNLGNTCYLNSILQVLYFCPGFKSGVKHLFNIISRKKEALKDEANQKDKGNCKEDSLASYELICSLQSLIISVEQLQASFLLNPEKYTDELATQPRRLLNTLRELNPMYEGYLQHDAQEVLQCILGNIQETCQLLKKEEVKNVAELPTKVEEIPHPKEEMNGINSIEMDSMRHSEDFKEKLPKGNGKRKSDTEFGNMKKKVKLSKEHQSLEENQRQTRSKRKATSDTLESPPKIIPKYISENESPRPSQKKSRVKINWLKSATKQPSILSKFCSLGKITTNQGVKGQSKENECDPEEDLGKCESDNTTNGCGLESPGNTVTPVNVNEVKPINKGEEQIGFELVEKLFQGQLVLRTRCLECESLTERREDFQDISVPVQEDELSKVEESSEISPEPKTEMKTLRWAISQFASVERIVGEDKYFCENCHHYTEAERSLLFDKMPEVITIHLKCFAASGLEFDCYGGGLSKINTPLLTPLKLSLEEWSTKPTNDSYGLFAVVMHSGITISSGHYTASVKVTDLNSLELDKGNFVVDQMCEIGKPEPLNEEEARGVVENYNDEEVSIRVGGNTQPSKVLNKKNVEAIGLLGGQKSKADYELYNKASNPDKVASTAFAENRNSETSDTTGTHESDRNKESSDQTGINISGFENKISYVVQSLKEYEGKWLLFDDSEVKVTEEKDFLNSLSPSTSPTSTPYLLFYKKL

Structure (SMILES)	Potency
COc1cc(C)c(/C=C/C(C)=C/C=C/C(C)=C/C(=O)O)c(C)c1C	50.1 µM (active)
CC(C)(CO)[C@@H](O)C(=O)NCCC(=O)NCCSSCCNC(=O)CCNC(=O)[C@H](O)C(C)(C)CO	inactive
CC(C)[C@H](N)C(=O)OCC(CO)OCn1cnc2c(=O)[nH]c(N)nc21 (stereo partly drawn)	inactive
COc1ccc(/C=C/C(=O)O)cc1	inactive
CCCCCCCCCCCCOCCCN	inactive
O=C(O)/C=C/C(=O)Nc1ccc(S(=O)(=O)Nc2nccs2)cc1	inactive
CC(C)c1nc(N(C)S(C)(=O)=O)nc(-c2ccc(F)cc2)c1/C=C/C(O)CC(O)CC(=O)O (stereo not drawn)	inactive
COc1cc2c(cc1OC)[C@@H](Cc1cc(OC)c(OC)c(OC)c1)[N+](C)(CCCOC(=O)CC/C=C/CCC(=O)OCCC[N+]1(C)CCc3cc(OC)c(OC)cc3[C@H]1Cc1cc(OC)c(OC)c(OC)c1)CC2 (stereo partly drawn)	inactive
O=C1CCC(c2ccccc2)(C2CCN(Cc3ccccc3)CC2)C(=O)N1 (stereo not drawn)	inactive
O=C(O)COc1ccccc1/C=N/NC(=O)c1ccncc1	inactive
O=P(O)(O)OP(=O)(O)OP(=O)(O)O	inactive
Cc1cccc(Nc2ncccc2C(=O)O)c1C	inactive
CN1C(C(=O)Nc2ccccn2)C(=O)c2sc(Cl)cc2S1(=O)=O (stereo not drawn)	inactive
CC(C)c1ncc([N+](=O)[O-])n1C	inactive
Cc1cccc(C)c1NC(=O)C1CCCCN1C (stereo not drawn)	inactive
COC(=O)CCC[N+](C)(C)C	inactive
c1ccc2c(c1)Sc1ccccc1N2CCN1CCCC1	inactive
CNC(=O)c1c(I)c(C(=O)NCC(=O)Nc2c(I)c(C(=O)O)c(I)c(C(=O)NCCO)c2I)c(I)c(N(C)C(C)=O)c1I	inactive
